Data published in PubChem BioAssay AID720597 (Broad Institute, 2013).
Results with a measured potency or affinity are listed apart.

biological target: NAD-dependent protein deacylase sirtuin-5, mitochondrial (Homo sapiens) (UniProt Q9NXA8); assay: SIRT5 deacylase inhibitors, dose response, biochemical, fluorescence imaging, cherry-pick, set 6 (AID 720597); conditions: Purified SirT5, succinyl-peptide-AMC/trypsin fluorescence; series mostly up to 15 µM; activity change, negative = inhibition: at the top concentration;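 further: lower AMC signal can also come from blocking the trypsin step; 0% = median of neutral control wells and -100% = median of positive control wells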
Sequence (Q9NXA8 whole entry, looked up): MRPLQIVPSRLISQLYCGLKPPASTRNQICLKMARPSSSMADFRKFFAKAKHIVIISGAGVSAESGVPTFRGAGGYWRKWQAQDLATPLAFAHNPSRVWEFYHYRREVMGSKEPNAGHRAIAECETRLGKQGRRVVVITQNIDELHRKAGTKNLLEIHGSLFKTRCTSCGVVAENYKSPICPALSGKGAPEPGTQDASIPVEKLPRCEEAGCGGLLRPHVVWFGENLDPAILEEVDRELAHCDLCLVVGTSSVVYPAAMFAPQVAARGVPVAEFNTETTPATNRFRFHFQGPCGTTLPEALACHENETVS

Activity change, negative = inhibition, inactive:
CC(C)(C)NC(=O)CSc1nnc(-c2ccco2)n1-c1ccccc1 -10.4% [at 16 µM]
CCCNC(=O)N1[C@@H](CO)[C@@H](c2ccccc2)C12CN(C(=O)CC1CC1)C2 4.32%
O=C(NC1CCCC1)N1CCCCN2[C@H](C1)[C@H](c1ccc(/C=C/c3ccccc3)cc1)[C@@H]2CO -2.21%
CCCN(C)C[C@@H]1Oc2cc(-c3ccccc3OC)ccc2S(=O)(=O)N([C@H](C)CO)C[C@@H]1C 39%
CN(C)Cc1cn(CC[C@H]2CC[C@@H](NC(=O)Nc3ccccc3F)[C@@H](CO)O2)nn1 7.23%
COc1ccc(S(=O)(=O)Nc2ccc3c(c2)C(=O)N([C@@H](C)CO)C[C@H](C)[C@@H](CN(C)Cc2ccc(C(F)(F)F)cc2)OCCCC[C@H](C)O3)cc1 -3.79%
CC(C)NC(=O)N(C)C[C@H]1Oc2ccc(NC(=O)Cc3ccccc3)cc2C(=O)N([C@H](C)CO)C[C@@H]1C 8.2%
CC(C)CC#Cc1ccc2c(c1)O[C@@H](CN(C)C(=O)C1CCCCC1)[C@H](C)CN([C@H](C)CO)S2(=O)=O -7.58%
C[C@@H]1CN([C@@H](C)CO)C(=O)Cc2cc(NS(=O)(=O)c3ccc(Cl)cc3)ccc2O[C@H]1CN(C)Cc1ccc(Oc2ccccc2)cc1 -16.6%
O=C(Nc1ccccc1F)N1CC(=O)N2[C@H](C1)[C@@H](c1ccc(C#CC3CCCC3)cc1)[C@@H]2CO 23.2%
COc1cccc(CNC(=O)C[C@H]2CC[C@@H]3[C@@H](COc4ccc(NC(=O)c5cccs5)cc4C(=O)N3C)O2)c1 5.59%
C[C@@H]1CN([C@@H](C)CO)C(=O)c2ccccc2-c2ccccc2CO[C@H]1CN(C)Cc1ccccc1C(F)(F)F -23%
COc1ccccc1-c1ccc2c(c1)O[C@H](CN(C)S(=O)(=O)c1ccc(F)cc1)[C@H](C)CN([C@H](C)CO)S2(=O)=O -19.5%
COc1ccc(NC(=O)N(C)C[C@H]2Oc3cc(C#CCC(C)C)ccc3S(=O)(=O)N([C@@H](C)CO)C[C@@H]2C)cc1 29%
COc1ccc(S(=O)(=O)N2CCC3(CC2)CN(C(=O)c2cccnc2)[C@@H](CO)c2c3c3ccc(OC)cc3n2C)cc1 12.7%
Cc1ccc(S(=O)(=O)N(C)C[C@H]2OCCCC[C@H](C)Oc3ccc(NS(=O)(=O)c4ccc(F)cc4)cc3C(=O)N([C@H](C)CO)C[C@@H]2C)cc1 -0.702%
C[C@H]1CN([C@@H](C)CO)C(=O)c2c(c3ccccc3n2C)-c2ccccc2CO[C@@H]1CN(C)Cc1cccc2c1OCCCO2 -13.3%
O=C(Nc1cc(F)ccc1F)N1CC(=O)N2[C@H](CO)[C@@H](c3ccc(C#CC4CCCCC4)cc3)[C@@H]2C1 -9.84%
C[C@@H]1CN([C@H](C)CO)C(=O)Cc2cc(NC(=O)Nc3ccc(F)cc3)ccc2O[C@@H]1CN(C)Cc1ccc2c(c1)OCO2 -8.82%
CN(C)C(=O)c1ccc(-c2ccc([C@H]3[C@H](CO)N4CCCCN(CCC(F)(F)F)C[C@@H]34)cc2)cc1 -22.6%
CN(C)Cc1cn(CC[C@H]2CC[C@H](NS(=O)(=O)c3ccccc3)[C@H](CO)O2)nn1 0.244%
C[C@@H]1CN([C@H](C)CO)S(=O)(=O)c2ccc(/C=C/c3ccccc3)cc2O[C@@H]1CN(C)Cc1ccccc1 5.76%
COc1ccc(S(=O)(=O)N(C)C[C@H]2OCCCC[C@H](C)Oc3ccc(NS(=O)(=O)c4ccc(C)cc4)cc3C(=O)N([C@@H](C)CO)C[C@@H]2C)cc1 -19.4%
C[C@@H]1CN([C@@H](C)CO)C(=O)c2cccc(NS(=O)(=O)c3cn(C)cn3)c2O[C@H]1CN(C)Cc1ccc(C(F)(F)F)cc1 -11%
COc1cccc(S(=O)(=O)N(C)C[C@@H]2Oc3cc(C4=CCCCC4)ccc3S(=O)(=O)N([C@H](C)CO)C[C@H]2C)c1 10.5%
C[C@H]1CN([C@@H](C)CO)C(=O)CCCn2nncc2CO[C@@H]1CN(C)C(=O)CCCN(C)C -9.61% [at 16 µM]
C[C@@H]1CN([C@@H](C)CO)S(=O)(=O)c2ccc(C3=CCCCC3)cc2O[C@H]1CN(C)S(=O)(=O)c1ccc(F)cc1 -17.2%
CCCNC(=O)N(C)C[C@@H]1Oc2ncc(Br)cc2C(=O)N([C@H](C)CO)C[C@@H]1C -18.7%
O=C(c1cnccn1)N1CC(=O)N2[C@@H](CO)[C@H](c3ccc(C#CC4CC4)cc3)[C@@H]2C1 22.1%
Cc1noc(C)c1S(=O)(=O)Nc1ccc2c(c1)C(=O)N([C@H](C)CO)C[C@@H](C)[C@@H](CN(C)Cc1ccc(C(F)(F)F)cc1)OCCCC[C@@H](C)O2 2.73%
COc1ccc(NC(=O)N(C)C[C@H]2OCCCC[C@@H](C)Oc3ccc(NC(=O)Cc4ccccc4)cc3C(=O)N([C@H](C)CO)C[C@@H]2C)cc1 0.973%
CN(C)C(=O)c1cccc(-c2ccc(C3[C@@H]4CN(C(=O)c5ccccn5)C[C@H]3N4)cc2)c1 (stereo not given in full) -21.8%
C[C@H]1CN([C@@H](C)CO)C(=O)c2ccccc2-c2ccccc2CO[C@@H]1CN(C)Cc1cccc(C(F)(F)F)c1 -11.3%
C[C@@H]1CN([C@@H](C)CO)C(=O)c2cc(NS(=O)(=O)c3ccc(Cl)cc3)ccc2O[C@@H](C)CCCCO[C@@H]1CN(C)Cc1ccc(C(F)(F)F)cc1 3.58%
COc1ccc(S(=O)(=O)N(C)C[C@@H]2Oc3c(NS(C)(=O)=O)cccc3C(=O)N([C@@H](C)CO)C[C@H]2C)cc1 1.21% [at 12 µM]
COCC(=O)Nc1ccc2c(c1)C(=O)N(C)C[C@@H](OC)[C@H](C)CN(Cc1ccccn1)[C@H](C)CO2 7.75% [at 16 µM]
Cc1noc(C)c1NC(=O)Nc1ccc2c(c1)C(=O)N([C@H](C)CO)C[C@@H](C)[C@@H](CN(C)Cc1ccc(C(=O)Nc3ccccc3N)cc1)O2 -3.26%
O=C(NC1CCCC1)N[C@@H]1CC[C@H](CC(=O)N2CCOCC2)O[C@H]1CO 8.82%
C[C@H](CO)N1C[C@H](C)[C@@H](CN(C)Cc2ccc(Cl)c(Cl)c2)Oc2ccc(NC(=O)CCCCCC(=O)Nc3ccccc3N)cc2CC1=O 3.52%
C[C@H](CO)N1C[C@H](C)[C@H](CN(C)C(=O)c2ccccc2F)Oc2ncc(Br)cc2C1=O -2.09%
